Shown are actives, neighbours in structure and some others; about 22% of the full set was active somewhere.
CYP2C9 activ – human CYP2C9 activators, primary screen, biochemical, luminescence; AID 1024, 2008; recombinant CYP2C9, luciferin-H conversion; hits give high values; factor 1 = untreated enzyme, 0 = blocked; actives 1.4% (n = 96,000); activation factor at 5 µM; Cytochrome P450 2C9 (Homo sapiens), P11712;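 active means activation factor of 2 or more for CYP2C9 at a 5 µM dose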
Target sequence (P11712 whole entry, looked up): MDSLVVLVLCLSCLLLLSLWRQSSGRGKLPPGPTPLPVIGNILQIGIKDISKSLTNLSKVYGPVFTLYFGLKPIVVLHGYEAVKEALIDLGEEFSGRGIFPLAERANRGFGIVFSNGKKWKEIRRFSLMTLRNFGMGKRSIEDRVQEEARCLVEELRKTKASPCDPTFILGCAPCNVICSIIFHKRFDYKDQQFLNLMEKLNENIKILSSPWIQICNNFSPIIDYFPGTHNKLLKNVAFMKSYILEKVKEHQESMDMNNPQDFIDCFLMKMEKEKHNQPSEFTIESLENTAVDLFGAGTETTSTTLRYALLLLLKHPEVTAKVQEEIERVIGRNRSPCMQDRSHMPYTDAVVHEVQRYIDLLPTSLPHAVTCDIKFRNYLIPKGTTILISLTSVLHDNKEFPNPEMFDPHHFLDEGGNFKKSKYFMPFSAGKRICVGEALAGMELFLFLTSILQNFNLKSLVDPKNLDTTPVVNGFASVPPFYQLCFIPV
CYP2C9 inhib – blockers of cytochrome P450 2C9 activity – biochemical, luminescence, ADME assay, primary screen | P11712 | CYP2C9 Supersomes, luciferin-H conversion | inhibition, % at 5 µM | actives 20% (n = 96,000);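 active means blocking of liver enzyme CYP2C9 beyond about 50% at 5 µM, limit read from the data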
CYP2C19 activ – human CYP2C19 activators, primary screen, biochemical, luminescence | recombinant CYP2C19, luciferin-H EGE luminescence; hits give high values; 0 = fully inhibited enzyme, 1 = untreated enzyme | Cytochrome P450 2C19 (Homo sapiens), P33261 | AID 1025, 2008 | activation factor at 5 µM | 96,000 tested, under 10 active;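 active means activation factor of at least 2 at 5 µM in the primary screen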
CYP2C19 inh – blockers of cytochrome P450 2C19 activity – biochemical, luminescence, ADME assay, primary screen | P33261 | CYP2C19 Supersomes, luciferin-H EGE luminescence, 30 min | inhibition, % at 5 µM | actives 21% (n = 96,000) | AID 778, 2007;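 active means CYP2C19 inhibition above a set limit at 5 µM in the primary screen, cut at about 50% in these data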
Measles CPE – compounds protecting cells from measles virus cytopathic effect, primary screen, measles RdRp inhibitor project, single point, MLSMR library, absorbance; actives 1.5% (n = 140,000); protection (pct of control), % at 4 µM; Measles virus-infected cells, CPE protection; in the data active means protection mostly above about 24%, no sharp cut-off; inactive means mostly below about 26%
Of the large screens only hits and unclear results are named; the others gave an inactive call.

CCOC(=O)c1cccc(NC(=O)Cn2c(CC(=O)NC)nc3ccccc32)c1	CYP2C9 inhib 71
O=C(Nc1ccccc1)C1CCCCC1	none (no result: CYP2C9 activ, CYP2C9 inhib, CYP2C19 activ, CYP2C19 inh)
Cc1nc2nc(CSc3ccc(Cl)cc3)cc(=O)n2[nH]1	CYP2C9 inhib 55
Cc1ccc2c(Cl)cc(Cl)c(OCC(=O)NCc3ccco3)c2n1	none
COc1ccc(NC(=O)c2ccc(-n3cccn3)nc2)c(OC)c1	none
COc1ccc(CCNC2CCN(C)CC2)cc1OC	CYP2C9 inhib 74
CCOC(=O)N1CCN(C(=O)c2cccc(-n3c(=S)[nH]c4cc(Cl)ccc4c3=O)c2)CC1	none
O=C(COc1ccccc1)Nc1nnc(-c2ccc(Cl)s2)o1	none
O=C(CNc1cccc(C(F)(F)F)c1)N/N=C/c1cn(-c2ccccc2)nc1-c1ccccc1	none (no result: CYP2C9 activ, CYP2C9 inhib, CYP2C19 activ, CYP2C19 inh)
COC(=O)CSc1nnc(CNc2ccc(Cl)cc2)n1Cc1ccccc1	CYP2C9 inhib 92, CYP2C19 inh 97
CCCc1cc(C(=O)NNC(=S)NCC)c2ccccc2n1	none (no result: CYP2C9 activ, CYP2C9 inhib, CYP2C19 activ, CYP2C19 inh)
CCn1ncc(CNC(=O)C2(C)CC2(Cl)Cl)c1C (configuration not stated)	none (no result: CYP2C9 activ, CYP2C9 inhib, CYP2C19 activ, CYP2C19 inh)
O=C1C=C(c2ccccc2)OC(=O)C1C(=O)c1ccccc1 (configuration not stated)	Measles CPE 27 (no result: CYP2C9 activ, CYP2C9 inhib, CYP2C19 activ, CYP2C19 inh)
O=C(CSc1nnc(-c2cccs2)o1)N1CCc2ccccc21	none
CCN1CCCC1CNC(=O)C(=O)Nc1ccccc1OC (configuration not stated)	none
O=C(CC(C(=O)O)c1ccccc1)Nc1ccccc1 (configuration not stated)	none (no result: CYP2C9 activ, CYP2C9 inhib, CYP2C19 activ, CYP2C19 inh)
Cc1ccc(S(=O)(=O)N[C@H](C(=O)OCn2nnc3ccccc3c2=O)C(C)C)cc1	none
O=C(CSc1nnc(-c2ccccc2)c(-c2ccccc2)n1)Nc1ccc(Br)cn1	none (no result: CYP2C9 activ, CYP2C9 inhib, CYP2C19 activ, CYP2C19 inh)
c1ccc2c(-c3nc(-c4ccncc4)no3)cccc2c1	CYP2C19 inh 89
O=C(CSCc1ccccc1)N1CCN(Cc2ccc3c(c2)OCO3)CC1	none (no result: CYP2C9 activ, CYP2C9 inhib, CYP2C19 activ, CYP2C19 inh)
O=C1c2ccccc2C(=O)N1CCSc1nnc(-c2ccco2)n1Cc1ccccc1	CYP2C9 inhib 65, CYP2C19 inh 97
Cc1ccc(C)c(N2CCN(C(=O)CCn3c(=S)[nH]c4cc5c(cc4c3=O)OCO5)CC2)c1	CYP2C9 inhib 78.7
c1nc(N2CCC3(CC2)OCCO3)c2c3c(sc2n1)CCCC3	CYP2C9 inhib 62.6, CYP2C19 inh 85.4
CCNC(=O)Cn1cc(C#N)c2ccccc21	none (no result: CYP2C9 activ, CYP2C9 inhib, CYP2C19 activ, CYP2C19 inh)
Cc1ccc(-c2nnc(N3CCOCC3)c3ccccc23)cc1S(=O)(=O)NCC1CCCO1 (configuration not stated)	CYP2C9 inhib 71
Cc1cc(Cl)cc(Cl)c1OCC(=O)NCc1ccco1	none
O=C(Nc1ccc(N2CCOCC2)cc1N1CCOCC1)c1ccco1	none
CC(C)P(=O)(Cc1cccc(C#N)c1)C(C)C	none
CCCN(CCC)c1ccc(CC(=O)NC(C)Cc2ccccc2)cc1 (configuration not stated)	none (no result: CYP2C9 activ, CYP2C9 inhib, CYP2C19 activ, CYP2C19 inh)
CCCS(=O)(=O)c1c(S(=O)(=O)CCC)c2cc(CC)ccn2c1C(=O)OC	none
Cc1cccc(Nc2nc(-c3ccc4c(c3)OCCO4)cs2)c1	CYP2C9 inhib 86
Cn1cc(-c2nnnn2-c2ccc(Cl)cc2)c(C(F)(F)F)n1	CYP2C19 inh 100
Cc1ccc(C(=O)c2coc3ccc(O)c(Cl)c23)cc1	CYP2C19 inh 54
COc1ccc(Cl)cc1NC(=O)CN1CCC(n2nnc3cc(F)ccc32)CC1	CYP2C19 inh 76
Cc1cc2ncn(C(=O)c3cc(-c4ccccc4)nc4ccccc34)c2cc1C	Measles CPE 29.2 (no result: CYP2C9 activ, CYP2C9 inhib, CYP2C19 activ, CYP2C19 inh)
NCCCCCc1nnc(SCC(=O)c2ccc(Cl)cc2)o1	CYP2C9 inhib 75, CYP2C19 inh 59 (no result: Measles CPE)
O=C(c1ccc(Br)o1)N(c1ccc(Br)cc1)C1C=CS(=O)(=O)C1 (configuration not stated)	CYP2C9 inhib 58.8, CYP2C19 inh 86.1
O=C(CSc1nc2ccccc2o1)Nc1ccccc1	CYP2C19 inh 63.4
Cc1c(Cl)cccc1NC(=O)c1ccc(OCC(=O)NCc2ccccc2)cc1	none (no result: CYP2C9 activ, CYP2C9 inhib, CYP2C19 activ, CYP2C19 inh)
COCCCn1c(SCC(=O)Nc2cccc(C(=O)OC)c2)nnc1-c1ccncc1	CYP2C9 inhib 79.4, CYP2C19 inh 81.3
COc1ccc(CC(=O)c2cc(OC)c(OC)cc2CC(=O)O)cc1OC	none
Cc1ccc(C)c(S(=O)(=O)Nc2ccc(O)cc2)c1	CYP2C19 inh 72
O=c1[nH]c2ccccc2n1CCCSCCCn1c(=O)[nH]c2ccccc21	CYP2C9 inhib 88.4
Cc1ccn2cc(CNC(=O)c3ccc(Br)o3)nc2c1	none
CN(C)/C=C1/C=C(c2ccccc2)OC1=O	none
CCc1ccc2ncc(S(=O)(=O)c3ccc(C)c(C)c3)c(N3CCCC3)c2c1	none (no result: CYP2C9 activ, CYP2C9 inhib, CYP2C19 activ, CYP2C19 inh)
O=C(CN1CCN(c2ccc(Cl)cc2)CC1)Nc1cccc(F)c1	CYP2C9 inhib 67.0
O=C(OCn1nnc2ccccc2c1=O)c1ccc2ccccc2n1	none
O=C(CNC(=O)c1ccco1)OCc1ccc(Cl)cc1	CYP2C19 inh 82
COc1ccc(CSc2nnnn2Cc2ccccc2)cc1OC	CYP2C9 inhib 75, CYP2C19 inh 89
O=C(COC(=O)c1ccccc1Sc1ccc(C(F)(F)F)cc1[N+](=O)[O-])NC(=O)NC1CCCC1	none (no result: CYP2C9 activ, CYP2C9 inhib, CYP2C19 activ, CYP2C19 inh)
COC(=O)CNC(=O)C(C)NC(=O)CNC(=O)OCc1ccccc1 (configuration not stated)	none (no result: CYP2C19 activ, CYP2C19 inh)
COc1cccc(C2C3=C(N=C4SCC(=O)N42)c2ccccc2CC3)c1OC (configuration not stated)	CYP2C9 inhib 60, CYP2C19 inh 87
O=CN1CCN(C(=O)c2ccccc2F)CC1	none
O=C(Nc1ccccc1Cl)N1CCN(c2ccc3nnc(-c4ccc(F)cc4)n3n2)CC1	CYP2C9 inhib 66
O=c1oc(-c2ccccc2Cl)nc2ccsc12	CYP2C19 inh 77.4
COc1ccc(C(=O)Oc2c(C)occc2=O)cc1OC	Measles CPE 48
Cc1ccc(Cn2nnc3c(=O)n(Cc4cc(C)ccc4C)cnc32)cc1	none (no result: CYP2C9 activ, CYP2C9 inhib, CYP2C19 activ, CYP2C19 inh)
COc1ccc(CCNC(=O)CCn2c(SCC#N)nc3ccccc3c2=O)cc1OC	CYP2C9 inhib 60
O=c1cc(-c2c(F)c(F)c(F)c(F)c2F)oc2c(F)c(F)c(F)c(F)c12	none
Cc1noc(C)c1C(c1ccccc1)S(=O)(=O)c1ccccc1 (configuration not stated)	none (no result: CYP2C9 activ, CYP2C9 inhib, CYP2C19 activ, CYP2C19 inh)
